HCMV antiviral: inhibitors of human cytomegalovirus | HFF cells, HCMV-luciferase reporter, 72 h; hits give low values | activity change, negative = inhibition, % at 57.5 µM | actives 4.5% (n = 410,000); in the data active = activity change below about -60%; inconclusive = no clear call, values can overlap the other calls; inactive = above about -39%
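After 16 h attachment at 37C, HFF cells received test compound and HCMV-luciferase (1 PFU/cell); reporter luminescence read 72 h later, data normalized against buffer-only and known inhibitor Salinomycin.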
CHX counter: counter-screen hit for Shiga toxin inhibitors, cycloheximide; cell reporter, cycloheximide protein synthesis inhibition counterscreen; max response, %; actives 12% (n = 300,000); in the data active = max response mostly above about 13%, no sharp cut-off; inactive = mostly below about 14%; note: read at 38.3 µM for the half of the compounds with a filed dose
Shiga toxin inh: inhibitors of Shiga toxin in Vero cells; Vero cells, Shiga toxin protein synthesis inhibition reporter; actives 9.2% (n = 290,000); inhibition, % at 38.7 µM; in the data active = inhibition mostly above about 28%, no sharp cut-off; inactive = mostly below about 43%
Pf growth 48h: inhibits P. falciparum growth in the first generation, 48 h; P. falciparum luciferase growth in erythrocytes, 48 h; Potency, µM (doses to about 28.7 µM), hits mostly inhibitors; actives 5.9% (n = 310,000); AID 504832
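Parasite viability was followed by luminescence of a genomically integrated firefly luciferase. Cultures held 0.1% parasitemia at 2% hematocrit (final), incubated under 5% CO2 at 37 C.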
Pf growth 96h: inhibits malaria parasite growth, 96 h | P. falciparum luciferase reporter growth, 96 h | actives 6.9% (n = 320,000) | AID 504834 | Potency, µM (highest dose often 28.7 µM), actives largely listed as inhibitors
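Two-generation exposure (96 h) targets delayed-death phenotype. Reporter parasites carrying integrated firefly luciferase, in red cells at 2% hematocrit and 0.05% parasitemia final, kept at 37 C, 5% CO2; luminescence loss indicates inhibition.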
Of the large screens only hits and unclear results are named; the others gave an inactive call. Only some compounds are listed: those with a hit (about 20% of all), similar ones and a draw of the others. Unless noted, calls come from the whole dose curve; as a rule, active = well fitted inhibition curve with a large enough effect; inconclusive = small, poorly fitted or top-dose-only effect, or another doubt; inactive = no such curve, though single readings can be large or run the other way.

CCOC(=O)CN(C(=O)CSc1nnc(CNc2ccc(C)cc2C)n1CC)c1ccccc1	Pf growth 48h inconclusive, Pf growth 96h 9.3µM
Cc1ccc(-c2csc3ncnc(SCC(=O)O)c23)cc1	none
Cc1ccc(OCC(=O)Nc2ccc(Cl)cc2)c(-n2nc3ccccc3n2)c1	none
O=C(CN(CC1CCCO1)C(=O)CNS(=O)(=O)c1ccc(Cl)cc1)NCC1CCCO1 (centres undefined)	none
CCOC(=O)CN(C(=O)CSc1nnc(COc2ccc(OC)cc2)n1CC)c1ccccc1	Pf growth 48h 8.3µM, Pf growth 96h 6.6µM
CCN(CC)C(=O)CSc1nc2ccccc2c(=O)[nH]1	CHX counter 9.0
COc1ccc(-c2nnc(SCc3cc(=O)c4cc(C)cc(C)c4[nH]3)n2C)cc1	HCMV antiviral -65.7 (no result: CHX counter, Shiga toxin inh, Pf growth 48h, Pf growth 96h)
CC1CCc2c(sc3nc(CN4CCOCC4)nc(N4CCc5ccccc5C4)c23)C1 (centres undefined)	Pf growth 48h 13µM, Pf growth 96h 4.7µM
COc1ccccc1C(CNC(=O)C(C)Oc1ccc(Br)cc1)N1CCCC1 (centres undefined)	Pf growth 48h inconclusive, Pf growth 96h inconclusive (no result: CHX counter, Shiga toxin inh)
C/C(=N\NS(=O)(=O)c1ccc(C)cc1)c1ccc(C)o1	none
CCOc1ccc(NC(=O)C2CCN(S(=O)(=O)c3ccc4c(c3)CC(C)N4C(C)=O)CC2)cc1 (centres undefined)	HCMV antiviral inconclusive, Pf growth 48h inconclusive
O=C(O)C1C2CCC(O2)C1C(=O)Nc1ccccc1Br (centres undefined)	none
Cc1ccc([N+](=O)[O-])cc1Nc1nc(N2CCOCC2)nc(N2CCOCC2)n1	HCMV antiviral -70, Pf growth 48h inconclusive, Pf growth 96h inconclusive
CC(C)(C)n1cnc2cc(NC(=O)c3ccccc3)ccc21	CHX counter 34, Shiga toxin inh 93
CCOC(=O)c1ccc(N2C(=O)c3[nH]nc(-c4ccc(OC)cc4)c3C2c2cccc(O)c2)cc1 (centres undefined)	HCMV antiviral -107 (no result: CHX counter, Shiga toxin inh, Pf growth 48h, Pf growth 96h)
Cc1cccc(CN(CC(=O)N/N=C/c2cccs2)S(=O)(=O)c2ccc(Cl)cc2)c1	Pf growth 96h inconclusive
O=C(Nc1cccc(F)c1)C1CC(=O)N(c2ccc(Br)cc2)C1 (centres undefined)	Pf growth 48h inconclusive, Pf growth 96h inconclusive
Cc1cnc(NC(=O)CSc2ccccc2)s1	CHX counter 30.0 (no result: Pf growth 96h)
CC(C)C(=O)NCC(c1ccc2c(c1)OCO2)N1CCN(c2ccccc2)CC1 (centres undefined)	none (no result: CHX counter, Shiga toxin inh, Pf growth 48h, Pf growth 96h)
O=C(/C=C/c1ccc(/C=C/C(=O)Nc2ccc(C3=NCCN3)cc2)cc1)Nc1ccc(C2=NCCN2)cc1	none (no result: HCMV antiviral, Pf growth 48h, Pf growth 96h)
Cc1cc(Cl)ccc1OC(C)C(=O)OCC(=O)Nc1ccc2[nH]c(=O)[nH]c2c1 (centres undefined)	HCMV antiviral inconclusive (no result: CHX counter, Shiga toxin inh)
CC(=O)N1CCc2cc(S(=O)(=O)NCCC(=O)NC3CCCc4ccccc43)ccc21 (centres undefined)	Pf growth 48h 11.7µM
Cn1cc(Br)c(C(=O)Nc2ccc3c(C(F)(F)F)cc(=O)oc3c2)n1	none
O=C(OC1CCOC1=O)C1CCN(S(=O)(=O)c2ccc(Cl)c(C(F)(F)F)c2)CC1 (centres undefined)	none (no result: CHX counter, Shiga toxin inh)
Cc1ccc(-c2csc(NC(=O)COC(=O)c3cccc(S(=O)(=O)N4CCOCC4)c3)n2)cc1	CHX counter 22.4, Shiga toxin inh 130.8
COc1ccc(OCc2nnc(SC(C)C(=O)Nc3nccs3)n2-c2ccccc2)cc1 (centres undefined)	Pf growth 48h inconclusive
COc1ccc(OC)c(-c2csc(CCn3nc(C)cc3C)n2)c1	none
Cc1ccn2c(Nc3ccccc3C)c(-c3ccncc3)nc2c1	HCMV antiviral -66.6, Pf growth 48h inconclusive
c1cnc2c(OCc3nc4ccccc4[nH]3)cccc2c1	CHX counter 61.8, Shiga toxin inh 77.8, Pf growth 96h 8.28µM
CC(=O)Nc1ccc(S(=O)(=O)NCCNS(=O)(=O)c2ccc(NC(C)=O)cc2)cc1	Pf growth 96h inconclusive
CCOC(=O)c1cnc2c(CC)cccc2c1NCCCN1CCOCC1	Pf growth 48h inconclusive, Pf growth 96h inconclusive
COC(=O)c1c(NC(=O)C2COc3ccccc3O2)sc2c1CCN(C(=O)OC)C2 (centres undefined)	none (no result: CHX counter, Shiga toxin inh, Pf growth 48h, Pf growth 96h)
CCOc1ccc(C(C)=O)cc1COC(=O)CCc1cc(OC)c(OC)c(OC)c1	Pf growth 48h inconclusive, Pf growth 96h 8.3µM
COc1ccccc1N1C(=O)C(Cl)=C(N2CCCC2)C1=O	Pf growth 96h 9.3µM (no result: Shiga toxin inh)
O=C1c2ccccc2C(=O)N1CCc1c[nH]c2ccc(O)cc12	HCMV antiviral inconclusive, CHX counter 34, Pf growth 96h 3.3µM
CCCCc1n[nH]c2c1/C(=N/O)CC(c1ccccc1)C2 (centres undefined)	CHX counter 27
Cc1ccccc1N=Nc1ccc(N=Nc2c(O)ccc3ccccc23)c(C)c1	none (no result: HCMV antiviral, CHX counter, Shiga toxin inh)
Cc1ccc(NC(=O)c2ccc3c(c2)CCN3S(C)(=O)=O)cc1C	CHX counter 29, Shiga toxin inh 31
O=C(CN1C(=O)COc2ccc(S(=O)(=O)N3CCCCCC3)cc21)N1CCN(c2ccccc2F)CC1	none (no result: CHX counter, Shiga toxin inh, Pf growth 48h, Pf growth 96h)
CC(C)(C)CN1CCN(Cc2cccnc2)CC1CCO (centres undefined)	Pf growth 96h 10.4µM (no result: Shiga toxin inh)
N=c1n(CCN2CCCCC2)c2ccccc2n1CC(O)COc1ccc(Cl)cc1Cl (centres undefined)	HCMV antiviral -99 (no result: CHX counter, Shiga toxin inh, Pf growth 48h, Pf growth 96h)
CCOC(=O)C1CCN(C(=O)/C=C/c2ccc(OC)cc2)CC1	CHX counter 42.5, Shiga toxin inh 71.3 (no result: Pf growth 48h)
COc1cc(CN2C[C@@H](CO)O[C@@H](n3cnc4c(NCCCO)ncnc43)C2)cc(OC)c1OC	none (no result: CHX counter, Shiga toxin inh, Pf growth 48h, Pf growth 96h)
Cc1ccc(-c2csc(Nc3ccc(C(=O)O)cc3)[n+]2Cc2ccccc2)cc1	Pf growth 48h inconclusive, Pf growth 96h inconclusive
O=C(COC(=O)c1ccc(S(=O)(=O)C(F)F)cc1)NC(=O)NC1CCCCC1	none (no result: CHX counter, Shiga toxin inh)
CC(=O)O[C@H]1CC(=O)OC(C)(C)C2CC(=O)[C@]3(C)C(CC[C@@](C)([C@@H](O[C@@H]4O[C@H](CO)[C@@H](O)[C@H](O)[C@H]4O)c4ccoc4)[C@@]34O[C@@H]4C(=O)O)[C@]21C (some centres undefined)	none (no result: CHX counter, Shiga toxin inh)
COc1cc(-c2nnc(COC(=O)c3cc(C)nc4ccc(C)cc34)o2)cc(OC)c1OC	Pf growth 96h 15µM (no result: Pf growth 48h)
CCOC(=O)c1ccc(NC(=O)Nc2ccc(Cl)cn2)cc1	Pf growth 96h inconclusive
CCn1nc(C(=O)N2CCN(Cc3nc4ccccc4s3)CC2)c2ccccc2c1=O	none (no result: CHX counter, Shiga toxin inh)
O=C(c1cccc(F)c1)N1CCC(c2nc3ccccc3s2)CC1	Pf growth 96h 4.1µM
CCOc1ccc(OCCSc2nc3ccccc3c(=O)[nH]2)cc1	none (no result: Pf growth 48h)
CN1CCN(C(=O)Cn2ncc3c4ccccc4n(Cc4ccc(Cl)cc4)c3c2=O)CC1	none (no result: CHX counter, Shiga toxin inh, Pf growth 48h, Pf growth 96h)
COCCN(C(=O)/C=C/c1ccccc1)c1nnc(-c2cccnc2)s1	Pf growth 48h inconclusive
C=CCn1c(SCC(=O)NC2CCCC2)nc2c([nH]c3ccccc32)c1=O	HCMV antiviral -90
O=C(COc1ccccc1F)NCC(c1ccc(F)cc1)N1CCOCC1 (centres undefined)	Pf growth 48h inconclusive, Pf growth 96h inconclusive (no result: CHX counter, Shiga toxin inh)
Cc1sc(N/N=C/c2cccnc2)nc1-c1ccc(Cl)cc1	CHX counter 15, Pf growth 48h 13µM
Cc1nn2c(N3CCN(C4CCCC4)CC3)cc(C(C)(C)C)nc2c1-c1ccccc1	none (no result: Pf growth 96h)
CC(=O)c1ccc(NC(=O)Nc2ccccc2)cc1	CHX counter 38, Shiga toxin inh 79 (no result: Pf growth 96h)
COc1ccc(CCNC(=O)c2sc3ccccc3c2Cl)cc1OC	none
CC(C)c1nc(N2CCN(C(=O)c3ccco3)CC2)c(C#N)c2c1COC(C)(C)C2	HCMV antiviral inconclusive, Pf growth 48h inconclusive, Pf growth 96h inconclusive
Cc1ccc(C)c(N2CCN(C(=O)CCS(=O)(=O)c3ccc4c(c3)CCN4C(=O)C3CC3)CC2)c1	Pf growth 48h inconclusive
COc1ccc2nc(NCCO)[nH]c2c1	Pf growth 96h inconclusive
Cc1ccc(N(CC(=O)N/N=C/c2ccc(OC3CSC3)cc2)S(=O)(=O)c2ccccc2)cc1	Pf growth 48h inconclusive
Clc1ccc(N/N=C/c2cccnc2)cc1	Shiga toxin inh 30, Pf growth 96h inconclusive
